Shown are actives, neighbours in structure and some others; about 19% of the full set was active somewhere.
KB-3-1 cytotox = KB-3-1 parental cell cytotoxicity; KB-3-1 viability, CellTiter-Glo ATP luminescence, 72 h; Potency, µM (doses to about 46.1 µM), actives largely listed as cytotoxic; 400,000 compounds, 1.4% hits; AID 1347075; also: nearly all actives have a fitted effect of over 60% in size
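Parental KB-3-1 viability, qHTS format: 72 h compound exposure, 37 °C; CellTiter-Glo; media-only wells and DMSO plates as controls; concentration-effect fits on corrected data.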
HT1080 IDH1KD tx = kills HT-1080 cells with IDH1 knockdown; HT-1080 IDH1 knockdown viability, ATP luminescence, 48 h; Potency, µM (titrated, usually from 46.1 µM), for the others: top-dose activity, negative = toxicity, hits mostly cytotoxic; 360,000 compounds, 2% hits; AID 686971;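 also: 0% = DMSO wells and -100% = cell-free medium wells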
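% activity derives from luminescence (CellTiter-Glo), normalised to DMSO and no-cell wells. HT-1080-IDH1KD cells, 750/well, had 48 h compound exposure at 37 °C.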
HT1080NT lethal = kills 2HG-producing HT-1080-NT fibrosarcoma cells | HT-1080-NT fibrosarcoma viability, CellTiter-Glo ATP luminescence, 48 h | Potency, µM (top dose mostly 46.1 µM), without a hit: at the highest dose activity, negative = less viability, most hits filed as cytotoxic | 360,000 compounds, 1.6% hits;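 also: NT is the 2HG producing partner of a matched IDH1 knockdown line; 0% = DMSO-treated cells and -100% = media-only wells without cells; nearly all actives have a fitted effect of over 55% in size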
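HT-1080-NT; 750 cells/well; 5% FBS RPMI; 48 h compound, 37 degrees C; CellTiter-Glo luminescence; curve fitting and curve-class assignment.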
TDP1 cell CPT = growth inhibition of DT40 Tdp1-/-;hTDP1 cells with camptothecin (screen for TDP1 inhibitors). chicken DT40 Tdp1-/-;hTDP1 cells + 20 nM CPT, ATP luminescence, 48 h. Potency, µM (highest dose often 46.2 µM), inactives show top-dose activity change, negative = growth inhibition, actives largely listed as inhibitors. 420,000 compounds, 12% hits. AID 686979; also: nearly all actives have a fitted effect of over 55% in size
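Cell growth measured by CellTiter-Glo luminescence after a minimum 48 h, 37 C compound exposure with 20 nM CPT in Tdp1-knockout DT40 cells stably expressing hTDP1, seeded 400/well; qHTS titration format.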
KB-V1 cytotox = kills drug-selected multidrug resistant KB-V1 cells; Potency, µM (doses to about 46.1 µM), actives largely listed as cytotoxic; 400,000 compounds, 3.4% hits; KB-V1 MDR cells viability, CellTiter-Glo, 72 h; also: nearly all actives have a fitted effect of over 60% in size
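Cytotoxicity via CellTiter-Glo luminescence after 72 h compound exposure at 37 degrees C. Cells: drug-selected KB-V1 line, DMEM phenol-red free plus 10% FBS. Compounds tested at multiple concentrations; normalized data fitted to concentration-effect curves.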
TDP1 cell noCPT = qHTS for Inhibitors of human tyrosyl-DNA phosphodiesterase 1 (TDP1): qHTS in cells in absence of CPT; DT40 Tdp1-/- hTDP1 cells, no CPT, ATP luminescence, 48 h; 420,000 compounds, 15% hits; Potency, µM (top dose mostly 46.2 µM), inactives show top-dose activity change, negative = growth inhibition, actives largely listed as inhibitors; also: nearly all actives have a fitted effect of over 55% in size
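Stably hTDP1-transfected Tdp1-null chicken DT40 cells were treated with library compounds minus camptothecin and grown for at least 48 hr at 37 °C, after which cellular ATP was quantified by luminescence.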
Starred values were filed as active, the others as inactive; i = inactive; ? = inconclusive; . = not tested or not shown; [ ] = dose if it differs, or a comment. Calls follow the shape of the dose curve; as a rule, active = well fitted curve in the direction sought with a large enough effect; inconclusive = small, poorly fitted or top-dose-only effect, or another doubt; inactive = no such curve, though single readings can be large; an effect the other way counts as inactive or inconclusive. Unless noted, % is scaled to controls: 0 for no effect and ±100 for the full control effect; potency is read from the fitted curve at half-maximal effect.

SMILES	KB-3-1 cytotox	HT1080 IDH1KD tx	HT1080NT lethal	TDP1 cell CPT	KB-V1 cytotox	TDP1 cell noCPT
Cc1cccc(C)c1NC(=O)c1cccc2c1C(=O)N(C1CCCCC1)C2	i	?	-24%	7.3µM*	?	16µM*
CC(=O)Nc1ccc(Nc2cc(C(C)C)nc3c(-c4ccccc4)c(C)nn23)cc1	5.8µM*	?	?	?	i	?
CCC(CO)n1c(=S)[nH]c2cc(OC)c(OC)cc2c1=O (configuration not stated)	i	-14%	-6%	12%	i	8%
COc1cc(=O)n2c(c1C(=O)N(C)Cc1nonc1C)CCN(Cc1cc(C)ccc1C)CC2	.	.	.	-1%[9.04 µM]	.	-30%
O=C(/C=C/c1cccs1)NNC(=O)c1ccccc1	i	-2%	-2%[9.24 µM]	-13%	?	19%
COc1ccc(OC)c(/C(O)=C/C(=O)C(=O)Nc2cc(C)cc(C)c2)c1	i	0%	0%	?	?	18µM*
COCCNC(=O)C1CCCN(C(=O)c2ccc3c(c2)C(C)(C)CCC3(C)C)CC1 (configuration not stated)	i	0%	-19%	13µM*	i	?
Cc1snnc1C(=O)NC(=S)Nc1ccccc1	i	-4%	17%	-29%	i	13µM*
CCCCOC(=O)c1cc(=O)[nH]c2ccc(C)cc12	15µM*	-3%	1%	-6%	18µM*	-21%
COc1cccc(N2CCN(C(=O)c3ccc(-c4ccccc4)cc3)CC2)c1	i	-1%	19%	32%	i	12%
COc1ccc(OC)c(C2NC(=O)NC(C)=C2C(=O)OC2CCCCC2)c1 (configuration not stated)	i	-15%	-13%	?	i	-8%
CCc1nn(CC(=O)Nc2c(C)cccc2C)c(=O)c2cc3sccc3n12	i	.	.	-5%	i	-17%
CC(C)(C)OC(=O)N1CCC(c2c(C(=O)NC3CCCCC3)cnn2-c2ccc(F)cc2F)CC1	i	.	.	21µM*	i	?
COc1ccc(CNC(=O)C2(C)Cc3c(-c4ccc(C(N)=O)cc4)ccnc3O2)cc1OC (configuration not stated)	i	3%	?	0%	i	-11%
Cc1nn(C)c(C)c1CN(C)C(=O)c1cc2n(n1)C(C(F)(F)F)CC(c1cccs1)N2 (configuration not stated)	i	-14%	-21%	26µM*	i	16µM*
O=C(Nc1ccncc1)c1cccc(S(=O)(=O)N2CCN(c3ccc(F)cc3)CC2)c1	i	-24%	-15%	21µM*	?	21µM*
CCc1ccc(NC(=O)c2ccc(F)c(S(=O)(=O)N(C)C3CCCCC3)c2)cc1	.	.	.	?	.	21µM*
NNc1nc2c(F)cc(F)cc2s1	i	-1%	-11%	?	i	23µM*
O=C(CC(=O)Nc1cccc(Cl)c1)N/N=C\c1ccccc1	i	-9%	-2%	?	i	0.29µM*
Cc1ccc2nc(-c3ccc(NC(=O)CNC4CC4)cc3)sc2c1	i	-3%	3%	16µM*	i	18µM*
CCN(CC(=O)N1CCN(Cc2ccccc2)CC1)S(=O)(=O)c1ccc(C)cc1	i	10%	4%	?	?	?
Cc1cc(Cl)c(OCCCN2CCCCC2)c(Br)c1	?	-14%	-15%	-7%	i	?
CC(O)[C@@H]1NC(=O)[C@H](CCCCN)NC(=O)[C@@H](Cc2c[nH]c3ccccc23)NC(=O)[C@H](Cc2ccccc2)NC(=O)[C@@H](NC(=O)[C@H](N)Cc2ccccc2)CSSC[C@@H](C(=O)N[C@H](CO)[C@@H](C)O)NC1=O (some centres not stated)	.	.	.	-13%	.	-8%
O=C1c2ccccc2NC(c2ccc(Cl)cc2Cl)N1Cc1ccccc1 (configuration not stated)	i	?	?	23µM*	i	?
CCN(CC)C(=O)c1cccc(-c2csc(C(O)c3ccccc3)n2)c1 (configuration not stated)	i	?	-27%	?	i	23µM*
SMILES	KB-3-1 cytotox	HT1080 IDH1KD tx	HT1080NT lethal	TDP1 cell CPT	KB-V1 cytotox	TDP1 cell noCPT
O=C(O)c1ccc(NS(=O)(=O)c2ccc3c(c2)C(=O)c2ccccc2C3=O)cc1	i	-3%	-2%	-1%	i	-2%
CCOC(=O)N1CCN(C(=O)CSCC(=O)Nc2nc(-c3ccc4c(c3)OCO4)cs2)CC1	i	-13%	-14%	21µM*	?	21µM*
COc1ccc(-n2c(SCC(=O)NCc3ccccc3)nc3c([nH]c4ccccc43)c2=O)cc1	i	.	.	18µM*	i	?
CCOC(=O)C(C(=O)Nc1nccs1)C1CCCCC1 (configuration not stated)	i	-11%	-1%	-4%	i	-20%
CC(C)(C)OC(=O)NCc1ccc(CNC(=O)c2nc[nH]c2C(=O)N2CCN(c3ccccc3)CC2)cc1	i	-5%	-1%	?	i	26µM*
CCC(C)n1c(SCC(=O)NCCc2ccc(S(N)(=O)=O)cc2)nc2ccsc2c1=O (configuration not stated)	i	9%	6%	?	i	?
COc1ccccc1C(=O)N1CCN(c2nc3cc(C)cc(C)c3cc2C#N)CC1	i	-7%	0%	23µM*	?	21µM*
CN(C(=O)c1ccccc1)c1ccccc1C(=O)NCCc1ccccc1	i	1%	1%	?	i	?
CCOC(=O)C1CCN(C(=O)CC2(CC(=O)O)CCCC2)CC1	i	2%	12%	13%	i	4%
COCCNC(=O)C1(C)Cc2c(-c3cccc(C(N)=O)c3)ccnc2O1 (configuration not stated)	i	2%	12%	?	i	-19%
O=C(c1cccs1)N1CCN(c2ccc([N+](=O)[O-])cc2F)CC1	i	1%	0%	?	i	-21%
CN(C)S(=O)(=O)N1CCc2ccc(NC(=O)c3ccc(C(F)(F)F)cc3)cc2C1	?	?	16µM*	16µM*	?	23µM*
Cc1cc(OCC(=O)NCC(c2ccc(F)cc2)N2CCOCC2)ccc1Cl (configuration not stated)	i	-1%	-1%	-27%	i	?
COc1ccc(C(=O)C(C)OC(=O)c2sc(C)nc2C)cc1 (configuration not stated)	i	1%	10%	-1%	i	4%
CCCOc1ccc(Cc2c(Cl)nc(SC)nc2OC)cc1	i	3%	7%	9%	?	-19%
CCOC(=O)CC1COCCN1Cc1cn[nH]c1-c1cc(OC)c(OC)c(OC)c1 (configuration not stated)	i	1%	0%	?	i	-23%
Cc1ccc(CNC(=O)C2CCCN(c3ncnc4onc(-c5ccc(F)cc5)c34)C2)cc1 (configuration not stated)	i	.	.	?	i	18µM*
